SMILES strings stand for the structures. Potency and affinity values are given separately. Active and inactive are the calls of the source. Entries that show only a call come without a potency. How the calls were made is not given here.

CAAX prenyl protease 2 (Homo sapiens), sequence (Q9Y256 whole entry, looked up): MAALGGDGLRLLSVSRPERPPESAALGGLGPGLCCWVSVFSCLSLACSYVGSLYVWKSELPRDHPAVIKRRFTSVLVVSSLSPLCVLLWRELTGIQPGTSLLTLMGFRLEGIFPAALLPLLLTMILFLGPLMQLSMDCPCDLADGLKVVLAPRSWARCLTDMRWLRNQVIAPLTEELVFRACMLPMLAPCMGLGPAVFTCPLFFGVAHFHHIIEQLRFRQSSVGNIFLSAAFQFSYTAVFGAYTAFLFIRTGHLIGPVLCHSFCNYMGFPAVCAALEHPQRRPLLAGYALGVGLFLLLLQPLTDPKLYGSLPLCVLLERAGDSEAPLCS

The assay concerns the target CAAX prenyl protease 2 (Homo sapiens) (UniProt Q9Y256). Description: inhibition of Ras-converting CAAX protease Rce1 – biochemical, yeast membranes, quenched-peptide fluorescence, cherry-pick, dose response (AID 588849). As to conditions: yeast membrane fractions expressing human Rce1, quenched-peptide fluorescence, 4 h; series mostly up to 10 µM.
On to `CC(C)CNC(=O)COc1cccc(C(=O)NCc2ccccc2)c1`, for which the call was inactive.
Take `OC1CCN(C(c2ccc3ncccc3c2)c2nnnn2C2CCCCC2)CC1` (stereo not drawn): the result was inactive.
As for `O=C(c1cnc2n(c1=O)CCS2)N1CCN(C(c2ccccc2)c2ccc(Cl)cc2)CC1` (stereo not drawn), the entry is “inactive”; as for `Cc1ccc(-c2c(C(=O)N/N=C/c3cccc(Cl)c3)nnn2-c2nonc2N)cc1`, “inactive”.
With `COc1cc(-c2nc3ccccn3c2/N=C/c2cc(OC)c(OC)c(OC)c2)ccc1O`, the call was inactive.
As for `CCCCN(CC)CCNC(=O)c1cc2c(-c3ccc(Cl)cc3)nn(C)c2s1`, the entry is “inactive”; as for `Cc1ccc(S(=O)(=O)c2cn(C)c3cc(N4CCOCC4)c(F)cc3c2=O)cc1`, “inactive”; as for `COc1cccc(-c2ccc(-c3noc(-c4ccccc4F)n3)c(OC)n2)c1`, “inactive”.
The value for `CCCCCCCCCCOC(=O)Cn1c(COc2ccc(C)cc2)[n+](C)c2ccccc21` was “inactive”.
On to `Oc1c(N=NC(=S)Nc2ccccc2F)c2ccccc2n1Cc1ccccc1F`, for which the result was inactive.
Consider `Cc1nc(N2CCOCC2)c2c(C)c(C(=O)Nc3ccc(C(F)(F)F)cc3)sc2n1`, for which the result was inactive.
The value for `COc1ccc(-n2nc(C(=O)NCC(=O)N3CCC(C)CC3)c3ccccc3c2=O)cc1` was “inactive”; that for `O=C1CN(C(=O)NCC(=O)N2CCCC2)c2ccccc2N1` was “inactive”; that for `COc1ccc(C(CNC(=O)COc2cc(C)c(Cl)c(C)c2)N2CCCCC2)cc1` (stereo not drawn) was “inactive”.
Turning to `O=C(O)c1ccc2cccc(Cl)c2c1O`, the compound was classed as inactive.
The value for `CCOC(=O)[C@@H]1[C@H]2COc3ccc(Br)cc3[C@@H]2N2C(=O)N(c3cccc(Cl)c3)C(=O)[C@]12C` was “inactive”; that for `CCOC(=O)c1c(NC(=O)COc2ccccc2F)sc2c1CC(C)(C)NC2(C)C` was “inactive”.
Take `C=CCc1cccc(/C=N/NC(=O)COc2ccc(-n3cnnn3)cc2)c1O`: the compound was called inactive.
For `Cc1c(Cc2ccccc2)c(=O)oc2c(C)c(OCC(=O)N3CCC(C(=O)O)CC3)ccc12`, the call was inactive.
As for `O=C(O)CCc1nc2cc(C(F)(F)F)ccc2n(Cc2ccccc2)c1=O`, the outcome was inactive.
For the compound `O=C(Nc1cccc(-c2cn3ccccc3n2)c1)C1CC1`, the result was inactive.
As for `COc1ccc(CN2CCN(C(c3ccc(F)cc3)c3ccc(F)cc3)CC2)c(OC)c1OC`, the compound was classed as inactive.
With `CSC[C@H](NC(=O)COc1cc2c(c3oc(=O)cc(C)c13)CCC(C)(C)O2)C(=O)O`, the call was inactive.
Consider `Cc1cc(C)n(-c2nc3ccccc3c(=O)n2OCC(=O)N(C)C)n1`, for which the result was inactive.
In the case of `COc1ccc(/C=N/NC(=O)c2ccc(Cl)cc2)cc1COC(C)=O`, the outcome was inactive.
Turning to `COc1ccc(OC)c(/C=N/c2c(-c3ccc(O)c(OC)c3)nc3ccccn23)c1`, the result was inactive.
Regarding `NC(=NCCCCCCN=C(N)/N=C(\N)Nc1ccc(Cl)cc1)/N=C(\N)Nc1ccc(Cl)cc1`, the outcome was inactive.
For the compound `C/C(CC(=O)NCc1ccco1)=N\NC(=O)c1ccc([N+](=O)[O-])cc1Cl`, the outcome was inactive.
As for `CCC(=O)Nc1cccc(NC(=S)NC(=O)c2cccs2)c1`, the entry is “inactive”; as for `COc1cc2cc(C(=O)O)[nH]c2c(OC)c1OC`, “inactive”.
On to `CCOc1cc(CNC2CCCC2)ccc1OCc1ccccc1Cl`, for which the call was inactive.
As for `CC(C)N1CCN(Cc2ccc(OCc3ccccc3)cc2)CC1CCO` (stereo not drawn), the entry is “inactive”; as for `CS(=O)(=O)c1ccc(C(=O)OCC(=O)N(CCc2ccccc2)Cc2ccccc2)cc1`, “inactive”.
For `Cc1cccc(N2C(=O)c3cccc4c(N5CCCCC5)c([N+](=O)[O-])cc(c34)C2=O)c1C`, the call was inactive.
In the case of `CCOc1cccc(-c2c(C(=O)N/N=C/c3c(F)cccc3Cl)nnn2-c2nonc2N)c1`, the call was inactive.
In the case of `COc1c2ccoc2nc2c(OC)cccc12`, the outcome was inactive.
Consider `FC(F)(F)c1cc(Oc2ccccc2)ncc1-c1nnc(-c2ccccc2Cl)o1`, for which the call was inactive.
`CC1=CC2=NC(=O)CC(C)(C(=O)N(CC(=O)NC3CCCC3)Cc3ccccc3)N2C=C1` (stereo not drawn): the result was inactive.

These data come from PubChem BioAssay AID588849 (Broad Institute, 2011).
